# Laboratory results from PubChem BioAssay AID1159580 (chemical genetic matrix, 2015).
# Hit rate of the full screen: of about 5,500 compounds, about 2,000 (36%) were called active. About 18% were inconclusive and are not listed. The list shows a part of the results. A number with no mark means an inactive call. Rule as the data show it: active = normalized growth mostly below about 0.91 (no sharp cut-off); inconclusive = no clear call, values can overlap the other calls; inactive = mostly above about 0.92.
# Experiment: chemical genetic growth profiling, strain panel (AID 1159580);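 also: tested at 20 µM; growth read once vehicle control cultures reached saturation at 30 °C; 1 = growth at the plate median or of vehicle wells; lower values mean less growth of the strain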
# Conditions: S. cerevisiae deletion strains, growth OD
# [1] = locus YAR019C, strain CDC15, active compounds read low
# [2] = locus YBL105C, strain PKC1, active compounds read low
# [3] = locus YBR135W, strain CKS1, active compounds read low
# [4] = locus YBR136W, strain MEC1, active compounds read low
# [5] = locus YDL017W, strain CDC7, active compounds read low
# [6] = locus YDL101C, strain DUN1, active compounds read low
# [7] = locus YDL214C, strain PRR2, active compounds read low
# [8] = locus YDR052C, strain DBF4, active compounds read low
# [9] = locus YDR054C, strain cdc34, active compounds read low
# [10] = locus YDR226W, strain ADK1, active compounds read low
# [11] = locus YDR477W, strain SNF1, active compounds read low
# [12] = locus YER123W, strain YCK3, active compounds read low
# [13] = locus YER133W, strain GLC7, active compounds read low
# [14] = locus YFL029C, strain CAK1, active compounds read low
# [15] = locus YFR003C, strain YPI1, active compounds read low
# [16] = locus YFR019W, strain FAB1, active compounds read low
# [17] = locus YFR028C, strain CDC14, active compounds read low
# [18] = locus YGR040W, strain KSS1, active compounds read low
# [19] = locus YGR052W, strain FMP48, active compounds read low
# [20] = locus YGR092W, strain DBF2, active compounds read low
# [21] = locus YHR030C, strain SLT2, active compounds read low
# [22] = locus YHR079C, strain IRE1, active compounds read low
# [23] = locus YHR082C, strain KSP1, active compounds read low
# [24] = locus YHR205W, strain SCH9, active compounds read low
# [25] = locus YIL147C, strain SLN1, active compounds read low
# [26] = locus YJL095W, strain BCK1, active compounds read low
# [27] = locus YJL157C, strain FAR1, active compounds read low
# [28] = locus YJR066W, strain TOR1 (second series), active compounds read low
# [29] = locus YJR066W, strain TOR1, active compounds read low
# [30] = locus YKL048C, strain ELM1, active compounds read low
# [31] = locus YKL067W, strain YNK1, active compounds read low
# [32] = locus YKL101W, strain HSL1, active compounds read low
# [33] = locus YKL193C, strain SDS22, active compounds read low
# [34] = locus YKL203C, strain TOR2, active compounds read low
# [35] = locus YLR113W, strain HOG1, active compounds read low
# [36] = locus YLR133W, strain CKI1, active compounds read low
# [37] = locus YLR403W, strain SFP1, active compounds read low
# [38] = locus YML070W, strain DAK1, active compounds read low
# [39] = locus YMR001C, strain CDC5, active compounds read low
# [40] = locus YMR205C, strain PFK2 (second series), active compounds read low
# [41] = locus YMR277W, strain FCP1, active compounds read low
# [42] = locus YNL006W, strain LST8, active compounds read low
# [43] = locus YNL020C, strain ARK1, active compounds read low
# [44] = locus YNL183C, strain NPR1, active compounds read low
# [45] = locus YNL222W, strain SSU72, active compounds read low
# [46] = locus YNL307C, strain MCK1 (second series), active compounds read low
# [47] = locus YOL078W, strain AVO1, active compounds read low
# [48] = locus YOL136C, strain PFK27, active compounds read low
# [49] = locus YOR061W, strain CKA2, active compounds read low
# [50] = locus YOR119C, strain RIO1, active compounds read low
# [51] = locus YOR231W, strain MKK1, active compounds read low
# [52] = locus YOR329C, strain SCD5, active compounds read low
# [53] = locus YPL031C, strain PHO85, active compounds read low
# [54] = locus YPL153C, strain RAD53, active compounds read low
# [55] = locus YPL204W, strain HRR25, active compounds read low
# [56] = locus YPL209C, strain IPL1, active compounds read low
# [57] = locus YPL256C, strain CLN2, active compounds read low
# [58] = locus YPR025C, strain CCL1, active compounds read low
# [59] = locus YPR106W, strain ISR1, active compounds read low
# [60] = strain NNK1, active compounds read low
# [61] = strain TSCII, active compounds read low
compound,measurement,setting,value
COC(=O)/C=C1/OC(c2ccc(OC)cc2)=CC1=O,normalized growth,[1],0.283 (active)
same,normalized growth,[2],0.594 (active)
same,normalized growth,[3],0.428 (active)
same,normalized growth,[4],0.671 (active)
same,normalized growth,[5],0.968
same,normalized growth,[6],0.447 (active)
same,normalized growth,[7],0.105 (active)
same,normalized growth,[8],0.981
same,normalized growth,[9],0.464 (active)
same,normalized growth,[10],0.923
same,normalized growth,[11],0.101 (active)
same,normalized growth,[12],0.102 (active)
same,normalized growth,[13],0.0947 (active)
same,normalized growth,[14],0.177 (active)
same,normalized growth,[15],0.98
same,normalized growth,[16],0.099 (active)
same,normalized growth,[17],0.433 (active)
same,normalized growth,[18],0.108 (active)
same,normalized growth,[19],0.125 (active)
same,normalized growth,[20],0.154 (active)
same,normalized growth,[21],0.14 (active)
same,normalized growth,[22],0.29 (active)
same,normalized growth,[23],0.143 (active)
same,normalized growth,[24],0.0277 (active)
same,normalized growth,[25],0.978
same,normalized growth,[26],0.124 (active)
same,normalized growth,[27],0.121 (active)
same,normalized growth,[28],0.102 (active)
same,normalized growth,[29],0.15 (active)
same,normalized growth,[30],0.402 (active)
same,normalized growth,[31],0.0947 (active)
same,normalized growth,[32],0.156 (active)
same,normalized growth,[33],0.221 (active)
same,normalized growth,[34],0.103 (active)
same,normalized growth,[35],0.163 (active)
same,normalized growth,[36],0.129 (active)
same,normalized growth,[37],0.16 (active)
same,normalized growth,[38],0.0894 (active)
same,normalized growth,[39],0.273 (active)
same,normalized growth,[40],0.152 (active)
same,normalized growth,[41],0.274 (active)
same,normalized growth,[42],0.989
same,normalized growth,[43],0.315 (active)
same,normalized growth,[44],0.115 (active)
same,normalized growth,[45],0.499 (active)
same,normalized growth,[46],0.123 (active)
same,normalized growth,[47],0.316 (active)
same,normalized growth,[48],0.102 (active)
same,normalized growth,[49],0.308 (active)
same,normalized growth,[50],0.108 (active)
same,normalized growth,[51],0.23 (active)
same,normalized growth,[52],0.988
same,normalized growth,[53],0.103 (active)
same,normalized growth,[54],0.221 (active)
same,normalized growth,[55],0.282 (active)
same,normalized growth,[56],0.5 (active)
same,normalized growth,[57],0.154 (active)
same,normalized growth,[58],0.576 (active)
same,normalized growth,[59],0.507 (active)
same,normalized growth,[60],0.11 (active)
same,normalized growth,[61],0.265 (active)
CO/N=C1/CC(C)(C)Cc2c(-c3ccn(C(=O)Nc4cccc(Cl)c4)n3)sc(SC)c21,normalized growth,[1],0.981
same,normalized growth,[2],0.965
same,normalized growth,[3],0.968
same,normalized growth,[4],0.969
same,normalized growth,"locus YBR160W, strain CDC28, active compounds read low",0.964
same,normalized growth,[5],0.967
same,normalized growth,"locus YDL028C, strain MPS1, active compounds read low",0.963
same,normalized growth,[6],0.975
same,normalized growth,"locus YDL108W, strain KIN28, active compounds read low",0.959
same,normalized growth,"locus YDL132W, strain cdc53, active compounds read low",0.967
same,normalized growth,[7],0.983
same,normalized growth,[8],0.973
same,normalized growth,[9],0.971
same,normalized growth,[10],0.974
same,normalized growth,[11],0.996
same,normalized growth,[12],0.993
same,normalized growth,[13],1
same,normalized growth,"locus YFL009W, strain cdc4, active compounds read low",0.963
same,normalized growth,[14],0.978
same,normalized growth,[15],0.96
same,normalized growth,[16],1
same,normalized growth,[17],0.969
same,normalized growth,[18],1
same,normalized growth,[19],1.02
same,normalized growth,[20],1
same,normalized growth,[21],1.16 [resistant] (active)
same,normalized growth,[22],1.13
same,normalized growth,[23],1.1
same,normalized growth,[24],0.989
same,normalized growth,[25],0.972
same,normalized growth,[26],1.02
same,normalized growth,"locus YJL128C, strain PBS2, active compounds read low",0.952
same,normalized growth,[27],0.996
same,normalized growth,"locus YJR016C, strain ILV3, active compounds read low",0.97
same,normalized growth,[28],1.06
same,normalized growth,[29],1.1
same,normalized growth,[30],0.993
same,normalized growth,[31],0.98
same,normalized growth,[32],0.988
same,normalized growth,[33],0.968
same,normalized growth,[34],1.06
same,normalized growth,[35],0.968
same,normalized growth,[36],0.98
same,normalized growth,[37],1.02
same,normalized growth,[38],0.984
same,normalized growth,[39],0.977
same,normalized growth,[40],0.978
same,normalized growth,[41],0.97
same,normalized growth,[42],0.981
same,normalized growth,[43],0.983
same,normalized growth,"locus YNL161W, strain CBK1, active compounds read low",0.977
same,normalized growth,[44],1.03
same,normalized growth,"locus YNL207W, strain RIO2, active compounds read low",0.971
same,normalized growth,[45],0.969
same,normalized growth,[46],0.992
same,normalized growth,[47],0.966
same,normalized growth,[48],0.993
same,normalized growth,[49],0.98
same,normalized growth,[50],1.05
same,normalized growth,[51],0.984
same,normalized growth,[52],0.971
same,normalized growth,[53],1.02
same,normalized growth,[54],1.04
same,normalized growth,[55],1.02
same,normalized growth,[56],0.969
same,normalized growth,[57],1.13
same,normalized growth,[58],0.963
same,normalized growth,[59],0.975
same,normalized growth,"locus YPR111W, strain DBF20, active compounds read low",0.962
same,normalized growth,[60],0.989
same,normalized growth,[61],0.977
